# This is a sample that favours compounds with a hit; in the whole collection about 7.9% have one here.
# KB-V1 MDR tox – qHTS assay for MDR1-selective chemotherapeutics: Primary screen using the drug-selected MDR subline cells KB-V1; Potency, µM (titrated, usually from 46.1 µM), hits mostly cytotoxic; hit rate 3.4% among 400,000; KB-V1 MDR cells viability, CellTiter-Glo, 72 h; further: on the % scale 0 is the no-effect control and ±100 the full control effect; nearly all actives have a fitted effect of over 60% in size
#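 KB-V1 cells (P-gp-expressing MDR subline of KB-3-1) in phenol-red-free DMEM with 10% FBS were exposed to library compounds over a concentration series for 72 h at 37 degrees C. Viability read by CellTiter-Glo luminescence; concentration-effect curves fitted after normalization.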
# SW480 rerep – A quantitative high throughput screen for small molecules that induce DNA re-replication in SW480 colon adenocarcinoma cells. SW480 DNA re-replication, Hoechst DNA content imaging, 48 h. hit rate 1.8% among 340,000. AID 624297, 2012. Potency, µM (doses to about 46.1 µM), inactives show at the highest dose re-replication activation, actives largely listed as activators; further: % of control where 0% means no effect; nearly all actives have a fitted effect of over 55% in size
#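 Image-based read-out: total Hoechst fluorescence of nuclei (405 nm excitation, 500-530 nm emission), with hits raising the fraction of high-intensity nuclei. SW480 colon cells incubated 48 hr with compounds at 37 C.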
# KB-3-1 tox – qHTS assay for MDR1-selective chemotherapeutics: Primary screen using the parental adenocarcinoma cell KB-3-1; KB-3-1 viability, CellTiter-Glo ATP luminescence, 72 h; Potency, µM (top dose mostly 46.1 µM), hits mostly cytotoxic; hit rate 1.4% among 400,000; AID 1347075, 2019; further: on the % scale 0 is the no-effect control and ±100 the full control effect; nearly all actives have a fitted effect of over 60% in size
#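 Screening of KB-3-1 cells (DMEM, 10% FBS, phenol-red free) ran from lowest to highest compound concentration; after 72 h at 37 °C viability was read luminescently and curves fitted.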
# HT1080-NT tox – qHTS for induction of synthetic lethality in tumor cells producing 2HG: qHTS for the HT-1080-NT fibrosarcoma cell line; Potency, µM (series often up to 46.1 µM), for inactives: at the highest dose activity, negative = less viability, hits mostly cytotoxic; hit rate 1.6% among 360,000; HT-1080-NT fibrosarcoma viability, CellTiter-Glo ATP luminescence, 48 h; AID 686970, 2013;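 further: NT is the 2HG producing partner of a matched IDH1 knockdown line; 0% = DMSO-treated cells and -100% = media-only wells without cells; nearly all actives have a fitted effect of over 55% in size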
#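 750 cells/well, RPMI + 5% FBS; 2 h settle, compound pin-transfer, 48 h at 37 degrees C. CellTiter-Glo 10 min RT, luminescence. Normalized to DMSO and media-only wells.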
# HT1080 IDH1KD tx – qHTS for induction of synthetic lethality in tumor cells producing 2HG: qHTS for the HT-1080-IDH1KD cell line; AID 686971, 2013; Potency, µM (titrated, usually from 46.1 µM), for the others: top-dose activity, negative = toxicity, actives largely listed as cytotoxic; hit rate 2% among 360,000; HT-1080 IDH1 knockdown viability, ATP luminescence, 48 h;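 further: 0% = DMSO wells and -100% = cell-free medium wells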
#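 In this qHTS, HT-1080 cells depleted of IDH1 are exposed for 48 h at 37 °C to compound titrations. Toxicity is scored from CellTiter-Glo luminescence, with DMSO as full viability and medium alone as none.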
# MCF10A rereplic – A quantitative high throughput screen for small molecules that induce DNA re-replication in MCF 10a normal breast cells | MCF 10A DNA re-replication, Hoechst nuclear intensity, 48 h | Potency, µM (highest dose often 46.1 µM), for the others: at the top dose activity, positive = re-replication, actives largely listed as activators | hit rate 2.9% among 350,000 | AID 624296, 2012; further: % of control where 0% means no effect; nearly all actives have a fitted effect of over 50% in size
# * hit, by the source's call; i = inactive; ? = inconclusive; . = not tested or not shown; [ ] = dose if it differs, or a comment. The call rests on the fitted dose curve; in most records, active means well fitted curve in the direction sought with a large enough effect; inconclusive means small, poorly fitted or top-dose-only effect, or another doubt; inactive means no such curve, though single readings can be large; an effect the other way counts as inactive or inconclusive. Potency means the concentration at half of the fitted maximal effect.
SMILES,KB-V1 MDR tox,SW480 rerep,KB-3-1 tox,HT1080-NT tox,HT1080 IDH1KD tx,MCF10A rereplic
CC(C)N1CCc2c(sc(NC(=O)c3cc(-c4cccs4)nc4ccccc34)c2C(N)=O)C1,i,?,?,?,?,18µM*
COc1ccc(NC(=S)NNC(=S)Nc2cccc(C(F)(F)F)c2)cc1,i,-35%,i,-25%,?,15µM*
Cc1ccc(C)c(S(=O)(=O)N2CCCOC2CNC(=O)C(=O)NC2CC2)c1 (stereo unspecified),i,-6%,i,1%,7%,3%
O=C(CN1CCN(C(=O)C2CCCO2)CC1)Nc1ccc(F)cc1 (stereo unspecified),i,-15%,i,6%,1%,-9%
CCCNC(=O)C1(C)CCN(Cc2cccc(OC(=O)c3ccccc3)c2)C1 (stereo unspecified),i,.,i,0%,11%,.
Cc1cc(C)cc(N2C(N)=NC(N)=NC2c2ccccc2F)c1 (stereo unspecified),16µM*,?,?,-7%,?,4%
COc1cc(C(=O)NNC(=S)NC(=O)c2ccc(F)cc2)cc(OC)c1OC,?,?,i,-28%,?,23µM*
COc1ccc2cc(CNCCOCCOCCNCc3ccc4cc(OC)ccc4c3)ccc2c1,9.2µM*,23%,7.3µM*,?,16µM*,7.3µM*
COc1ccc(NC(=O)c2oc3ccc(S(=O)(=O)N4CCCCC4)cc3c2C)cc1,6.5µM*,.,i,.,.,.
O=C(NCCC1=CCCCC1)C1CCC(CNS(=O)(=O)c2ccccc2)CC1 (stereo unspecified),8.2µM*,-92%,i,1%,4%,?
CN(C)C=NC1=NN(c2cccc(C(F)(F)F)c2)CC1,2.1µM*,-4%[9.22 µM],21µM*,-17%,-11%,14%
CCOC(=O)c1[nH]c(C)c(CCC(=O)Nc2cc(Cl)ccc2C)c1C,i,.,i,.,.,.
Cc1cnc2ccc3ccccc3c2c1C,i,.,5.2µM*,.,.,.
COc1ccc(CN2C(=O)c3ccccc3C(/C=N/OCc3ccc(Cl)cc3)C2=O)cc1 (stereo unspecified),?,?,?,-30%,?,19%
Cc1[nH]c2ccccc2c1C(c1ccccn1)N1CCC(C(N)=O)CC1 (stereo unspecified),i,2%[9.22 µM],?,-4%,-17%,?
Cc1cccc(NC(=O)Cn2cnc3c(oc4ccccc43)c2=O)c1C,i,-4%,i,0%,-7%,2%
CCOC(=O)N1CCN(Cc2nc(-c3ccc(Cl)cc3)no2)CC1,i,-3%,i,-15%,-4%,2%
Cc1ccc(S(=O)(=O)Nc2cccc3cccnc23)cc1,?,?,i,-2%,-20%,?
COc1ccc(CN2C(=O)c3ccccc3C(/C=N\OCc3ccc(F)cc3)C2=O)cc1 (stereo unspecified),16µM*,-1%,?,-25%,?,7%
CCCNC(=O)c1ccccc1NC(=O)COc1ccc(OC)cc1,4.6µM*,-4%,i,-7%,-3%,0%
Cc1nc2ccc(C(=O)Nc3cccc(OCC(=O)N(C)C)c3)cn2c1N(C)CC1CCCCC1,?,.,i,?,?,.
COc1ccc(C2=Nn3c(nnc3-c3ccccc3F)SC2)cc1OCC1CC1,?,18µM*,13µM*,.,.,?
Cc1cccn2c(=O)c3cc(C(=O)NC4CCCCC4C)n(C)c3nc12 (stereo unspecified),i,21µM*,i,0%,1%,15µM*
O=C(CN1C(=O)CC(c2ccco2)Sc2ccccc21)Nc1ccc2c(c1)OCCO2 (stereo unspecified),i,0%,i,1%,-21%,1%
CS(=O)(=O)c1ccccc1NC(=O)COc1ccccc1C(=O)Nc1ccccc1,.,.,.,8%,11%,.
SMILES,KB-V1 MDR tox,SW480 rerep,KB-3-1 tox,HT1080-NT tox,HT1080 IDH1KD tx,MCF10A rereplic
O=C(CN1CCCC1c1cccs1)Nc1cc(S(=O)(=O)N2CCCCC2)ccc1Cl (stereo unspecified),i,8%,i,-29%,?,-7%
Cc1ccc(Cl)cc1NC(=O)C[n+]1ccc(Cc2ccc([N+](=O)[O-])cc2)cc1,?,3%,10µM*,?,-15%,?
COc1ccc(-c2n[nH]c(C)c2-c2cnn(-c3ccccc3)c2)c(O)c1C,?,15µM*,?,-22%,?,?
CN(C)c1ccc(/C=C/c2cc[n+](C)cc2)cc1,i,?,23µM*,-22%,?,?
Cn1c(=O)c2c(ncn2CC(=O)Nc2nc(-c3ccc(F)c(F)c3)cs2)n(C)c1=O,?,?,i,0%,8%,?
CN(C)c1ccc(NC(=S)c2ccccn2)cc1,?,?,15µM*,?,?,-3%
CCN1CCN(C2=C(NS(=O)(=O)c3ccccc3)C(=O)c3ccccc3C2=O)CC1,?,18µM*,?,5%,-3%,?
CC1CCC(NC(=O)C2CCN(c3nc4ccccc4s3)CC2)CC1 (stereo unspecified),7.3µM*,-10%,?,15%,12%,17%
CCC1CCCCN1C(=O)COc1cccc2c1CCN(C)C2=O (stereo unspecified),21µM*,-5%,i,-1%,5%,-4%
COc1ccc(S(=O)(=O)N(CC(=O)NCc2ccncc2)c2cc(C)cc(C)c2)cc1OC,i,-21%,i,0%,6%,0%
Cc1cccc(N2CCN(C(=O)c3ccccc3SCC(=O)N3CCCC3)CC2)c1C,i,10%,i,-4%,-5%,?
CCCCn1c(N)c(N(CC(C)C)C(=O)c2c(-c3ccccc3)noc2C)c(=O)[nH]c1=O,i,-13%,?,12%,4%,-5%
Cc1ccc(NC(=O)Cn2c(=O)n(CCCCC(=O)NCCc3ccc(Cl)cc3)c(=O)c3ccccc32)cc1,i,.,i,.,.,.

# Assay outcomes as filed in PubChem.
